High-throughput results as filed in PubChem BioAssay.
DRD3 agonist: activates the human D3 dopamine receptor; P35462; D3R DiscoveRx beta-arrestin cells, luminescence, 90 min; max activation, %; 0.58% of 410,000 active; AID 652048; in the data active means max activation above about 30%; further: 0% is about no effect
Target sequence (P35462 whole entry, looked up): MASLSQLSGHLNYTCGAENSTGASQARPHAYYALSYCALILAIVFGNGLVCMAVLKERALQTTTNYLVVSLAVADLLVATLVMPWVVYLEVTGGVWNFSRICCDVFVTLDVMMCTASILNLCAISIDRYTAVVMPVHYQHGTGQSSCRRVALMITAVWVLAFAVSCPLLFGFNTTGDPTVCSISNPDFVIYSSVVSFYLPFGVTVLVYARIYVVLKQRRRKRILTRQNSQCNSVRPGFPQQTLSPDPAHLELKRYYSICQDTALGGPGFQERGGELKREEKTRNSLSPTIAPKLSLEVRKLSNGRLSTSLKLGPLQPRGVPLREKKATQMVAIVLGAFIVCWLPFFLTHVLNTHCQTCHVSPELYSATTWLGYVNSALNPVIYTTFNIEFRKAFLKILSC
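Agonist-mode cell screen: cells plated at 1500/well and incubated overnight at 37 °C, then exposed to library compounds for 90 min at 37 °C. Detection reagent was added for 30–60 min at room temperature, and luminescence was read.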
D1 ag: agonists of human D1 dopamine receptor; AID 504660; P21728; 1% of 360,000 active; HEK293 T-REx D1 cells, calcium flux, agonist mode; activation, % at 2 µM; in the data active means activation above about 30%; further: 0% is about no effect
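Agonism was scored from calcium flux recorded over 180 s (1 read/s) after pintool compound addition, following a 10-cycle baseline. Cells were inducible force-coupled HEK293 TREx D1, plated overnight at 30 C and loaded with no-wash calcium dye.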
D3 antag: antagonists of human D3 dopamine receptor. P35462. 2.5% of 360,000 active. max response, negative = inhibition, %. D3R cells, DiscoveRx beta-arrestin luminescence, antagonist mode; stronger effect = lower value. AID 652054; in the data active means max response below about -50%; inconclusive means no clear call, values can overlap the other calls; further: on the % scale 0 is the no-effect control and ±100 the full control effect
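Cells plated overnight at 1500 cells/well, then exposed to library compounds with dopamine controls for 90 minutes at 37 degrees C. DiscoveRx reagent added for 30–60 minutes at room temperature; luminescence read, quantitative HTS format.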
D1 potentiator: human D1 dopamine receptor positive modulation; P21728; HEK293 TREx D1 cells, calcium flux, dopamine EC20 potentiation; potentiation, % at 10 µM; 0.036% of 360,000 active; AID 504651; in the data active means potentiation above about 30%; further: 0% is about no effect
D1 antagonist: antagonists of human D1 dopamine receptor; P21728; HEK293 TREx D1 cells, calcium flux, dopamine EC80; stronger effect = lower value; activity change, negative = inhibition, % at 10 µM; 3.2% of 360,000 active; in the data active means activity change below about -30%; further: on the % scale 0 is the no-effect control and ±100 the full control effect
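Tetracycline-induced HEK293 T-REx cells with force-coupled D1 receptor were loaded with a no-wash calcium dye. Compound was added after a 10 s baseline and read kinetically for 180 s; EC80 dopamine was then added and calcium flux followed another 180 s.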
Starred values were filed as active, the others as inactive; u = inconclusive; x = not tested or not shown; ! = repeats disagree. Only some compounds are listed: those with a hit (about 6% of all), similar ones and a draw of the others.

SMILES	DRD3 agonist	D1 ag	D3 antag	D1 potentiator	D1 antagonist
CCOc1ccc(C(=O)Nc2cccc(OCc3cc(=O)n4cc(C)sc4n3)c2)cc1	-4	-1	x	-1	-3
O=[N+]([O-])c1c(NCCO)cc(N2CCCCCC2)c2nonc12	0	6	-2	-2	-43*
COc1ccc(-c2c(C)nn3c(N4CCN(c5ccccc5)CC4)cc(C)nc23)cc1OC	3	0	x	2	0
Cc1cc(C)c2c(NC(=O)c3ccccc3Cl)c(C(=O)NCc3ccc(Cl)cc3)sc2n1	4	0	x	-4	-10
CC(NCCCSc1ccccc1)C(O)c1ccc(O)cc1 (centres undefined)	-14	x	-62*	x	x
COc1cc(/C=C(\C#N)C(=O)Nc2ccc(C)cc2)ccc1OCc1cc(=O)n2nc(C)sc2n1	-6	0	x	10	9
Cc1ccc(C(=O)Nc2ccc(S(=O)(=O)N3CCOCC3)cc2)cc1	1	5	-5	2	-6
N#C/C(=C\c1cc(O)c(O)c(O)c1)C(N)=O	4	10	-27	3	-1
CN(C)C(CNC(=O)c1cccc(S(=O)(=O)N2CCN(c3ccc(F)cc3)CC2)c1)c1ccccc1 (centres undefined)	-16	x	-81*	x	x
COc1ccc(C(CNC(=O)c2oc3ccc(Br)cc3c2C)N2CCCCC2)cc1 (centres undefined)	-15	1	-76*	-1	20
CCOc1ccc([N+](=O)[O-])c(N)c1	-3	1	-15	-5	-33*
COCC(C)NC(=O)CCS(=O)(=O)c1nc(-c2ccc(OC)cc2)cc(C(F)(F)F)n1 (centres undefined)	-18	3	-87*	-3	-8
COc1cc(N2N=C(c3ccccc3)CC2c2ccccc2)c(C=O)cc1C=O (centres undefined)	-6	-2	-10	1	12
CS(=O)(=O)N1CCC(C(=O)NCCN2CCN(Cc3ccccc3)CC2)CC1	-2	3	-101*	4	11
CCCN1C(=O)S/C(=C\c2ccc(N3CCOCC3)o2)C1=O	-20	34*	-11	10	14
COCc1cc(CN2CCCC(C(=O)Nc3ccc(-c4ccco4)cc3)C2)ccc1OC (centres undefined)	-15	2	u	4	-30*
COc1ccc(Cl)cc1C(=O)NCC(c1ccc(N(C)C)cc1)N1CCCC1 (centres undefined)	-16	34*	x	2	-6
O=C(NCc1cn(-c2ccccc2)nc1-c1ccccc1)c1cccc([N+](=O)[O-])c1	-2	2	-11	-10	-33*
COc1ccc(-c2nnn(CC(=O)N(Cc3ccc(F)cc3)C(C(=O)NC3CCCC3)c3ccc(F)cc3)n2)cc1 (centres undefined)	-11	x	-60*	x	x
CC(C)(C)OC(=O)NCCCC[C@@H](C(=O)NCCCCCCCCCCC(=O)N1CCN(C(=O)OC(C)(C)C)CC1)n1cc(CCO)nn1	38*	4	29	-4	9
CCn1c(Cc2ccc(OC)cc2)nnc1SCC(=O)Nc1nc2ccccc2s1	3	4	-22	-8	-31*
Cc1[nH]nc2c1C1(CCN(Cc3ccccc3)CC1)C(C#N)=C(N)O2	1	5	0	-6	-2
Cc1ccc2nc(CCl)[n+]([O-])c(-c3ccccc3)c2c1	-10	3	-4	-7	-38*
Cc1cccc(C)c1OCC(=O)N=Nc1c(O)[nH]c2ccc(Br)cc12	-1	1	37	-4	15
O=C(NCc1cccnc1)c1ccc(CN2CCc3ccccc3C2)cc1	0	13	-75*	-7	-19
SMILES	DRD3 agonist	D1 ag	D3 antag	D1 potentiator	D1 antagonist
CCOC(=O)c1ccc(NC(=O)Cn2cc3c(n2)CCC(C)C3)cc1 (centres undefined)	-1	-2	-24	-3	-30*
Cc1cc(C)n(CCNC(=O)c2cc(COc3c(F)cccc3F)on2)n1	4	4	-25	5	9
CCN(CC)c1ccc(C=Nc2cccc(S(=O)(=O)N3CCOCC3)c2)c(O)c1	7	x	16	x	x
OC(COCc1ccccc1F)CN1CCCCC1 (centres undefined)	-6	x	30	x	x
CCc1ccccc1NC(=O)Nc1nnc(N(C)Cc2ccccc2)s1	5	-1	x	-3	-17
CC(C)Oc1ccc(C(=O)N(Cc2ccc(N(C)C)cc2)C2CCS(=O)(=O)C2)cc1 (centres undefined)	1	1	x	-6	-4
Cc1ccc(NC(=O)C2CCN(S(=O)(=O)c3c(C)noc3/C=C/N(C)C)CC2)cc1	-2	0	-11	1	-3
N#CCCN(Cc1cccnc1)S(=O)(=O)c1ccc(S(=O)(=O)N2CCCCCC2)cc1	-1	6	0	-2	-19
CCN1CCCC1CNC(=O)c1cc2c(OC)c(OC)c(OC)cc2[nH]1 (centres undefined)	-44	1	-61*	-6	-17
Cc1cccc(C(C)(C)C)c1OCCN1CCCC1	-36	4	-93*	-5	-32*
Cn1c(=O)c2c(nc(CN3CCN(C(=O)c4ccco4)CC3)n2CCc2ccccc2)n(C)c1=O	-3	0	-4	2	-74*
Cc1cccc(CN2CCCC(C(=O)Nc3ccccc3Oc3cccnc3)C2)c1 (centres undefined)	-4	-1	-20	2	-29
Cc1noc(C)c1C(=O)OCC(=O)Nc1cccc(F)c1	-7	x	-62*	x	x
Cc1ccc2c(c1)c1nc3ccccc3nc1n2C	-3	11	8	0	-1
CCn1nc(C)c(Br)c1-c1nc(-c2ccc(C)cc2)no1	35*	0	39	3	-1
NC(=O)NC(Cc1ccccc1)c1ccccc1 (centres undefined)	0	2	-18	-10	2
Cc1cccc(N2CCN(C(=O)CCc3nc4ccccc4[nH]3)CC2C)c1 (centres undefined)	-1	-1	2	x	-12
Cc1ccc(NC(=O)CCn2nc(C)c(S(=O)(=O)N3CCCCC3)c2C)cc1Cl	-8	2	x	-1	-22
CCN(CC)c1ccc2cc(-c3nc(-c4ccc(Cl)cc4Cl)cs3)c(=O)oc2c1	-6	119*	x	-2	22
COc1ccc(C(CNC(=O)c2oc3ccc(Cl)cc3c2C)N2CCCCC2)cc1 (centres undefined)	-18	3	-103*	6	21
CC1(CCC(=O)N2CCCC(N3CCN(c4cccc(C(F)(F)F)c4)CC3)C2)CC1 (centres undefined)	-14	4	-66*	3	8
CCCN(CCC)CCCNC(=O)C1CCN(c2nc3ccc(CC)cc3s2)CC1	-6	30*	x	0	-31*
Cc1cccc(C(=O)NCC(c2cccs2)N2CCOCC2)c1 (centres undefined)	-8	6	-58*	3	4
CCc1nc(NCc2ccc3c(c2)OCO3)c2oc3ccccc3c2n1	-5	3	-66*	-6	-14
COc1ccccc1OCCSc1nc2ccccc2c(=O)[nH]1	-4	0	4	-10	-41*
CN(C)CCCCOc1cccc(Br)c1	-7	5	-4	-3	-12
CN1CCN(C(=O)Nc2cccc(Cl)c2)c2cccnc21	1	47*	x	-3	-23
